The structures appear in SMILES notation. Several values for one entry are separate records, joined by “and”; a condition that tells them apart may be missing. Equal entries are not always repeated. Records with an inconclusive call do not appear. Entries that show only a call come without a potency. More than one record can exist for a structure, and the calls need not agree. Values without a mark were called inactive. Activity calls are given as the source filed them. Calls come from the whole dose curve; as a rule, active = well fitted curve in the direction sought with a large enough effect; inconclusive = small, poorly fitted or top-dose-only effect, or another doubt; inactive = no such curve, though single readings can be large; an effect the other way counts as inactive or inconclusive.

Our source for the Potency and viability (% of control) values is PubChem BioAssay (NCATS).
Note: nearly all actives have a fitted effect of over 40% in size.
Potency is the fitted concentration of half-maximal effect.

Chain of Cytochrome P450 3A7 (Homo sapiens) (P24462 whole entry, looked up): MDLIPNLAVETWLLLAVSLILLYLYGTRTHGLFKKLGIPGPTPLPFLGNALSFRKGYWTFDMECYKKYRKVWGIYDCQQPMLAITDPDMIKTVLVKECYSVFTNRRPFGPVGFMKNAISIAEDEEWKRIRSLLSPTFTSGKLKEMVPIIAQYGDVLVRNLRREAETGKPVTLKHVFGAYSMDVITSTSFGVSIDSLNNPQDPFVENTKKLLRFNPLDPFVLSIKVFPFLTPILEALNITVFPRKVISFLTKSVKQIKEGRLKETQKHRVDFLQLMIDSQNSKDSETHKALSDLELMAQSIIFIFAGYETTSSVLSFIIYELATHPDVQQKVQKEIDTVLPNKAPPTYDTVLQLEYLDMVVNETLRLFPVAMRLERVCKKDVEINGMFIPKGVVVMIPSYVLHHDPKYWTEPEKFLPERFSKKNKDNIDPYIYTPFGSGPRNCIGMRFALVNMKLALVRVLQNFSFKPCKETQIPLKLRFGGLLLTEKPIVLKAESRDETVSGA

The first assay addresses Cytochrome P450 3A7 (Homo sapiens) (UniProt P24462). The assay is described as follows: Cytochrome P450 family 3 subfamily A member 7 (CYP3A7) small molecule antagonists: luciferase biochemical qHTS assay (AID 1963596). The settings on record: P450-Glo CYP3A7 enzyme luminescence, 1 h; series mostly up to 57.4 µM. The procedure, abridged: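 Enzyme-substrate mix + cpd (DMSO), 10 min RT; + NADPH regen system, 1 h RT; + luciferin detection reagent, 20 min RT; luminescence read. Proluciferin substrate, P450-Glo format, 1536-well qHTS.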
Consider `O=c1[nH]ccc2cc(OC3CCNCC3)ccc12`, for which the Potency entry was “inactive”. The same measure, in the same setting: for `C[C@@H]1C[C@H](C)CN(CCC(=O)Nc2ccc(Br)cc2)C1` the value was “inactive”; for `CCC(C)C(N)C(=O)NCCN1CCOCC1` (stereo not drawn), “inactive”; for `O=C(Nc1ccc(N2CCC(C(=O)N3CCOCC3)CC2)cc1)c1cnc(Oc2ccccc2)nc1`, “inactive”. Same read-out and setting: as for `CN1CCC(Nc2nc(Nc3ccc(Oc4ccccc4)cc3)c3c(=O)[nH]cc(Br)c3n2)CC1`, the figure is 6.74 µM (active).

For the compound `O=C(O)Cc1ccc2oc(-c3ccc(NC(=O)/C=C/c4ccc(Br)cc4)c(F)c3)nc2c1`, the Potency result was “inactive”. With `COc1ccnc(CCc2nc3ncccc3[nH]2)c1`, the Potency result was “inactive”.

Turning to `Cc1ccnn1-c1ccc(C(=O)N2CCN(S(=O)(=O)c3ccc(Cl)c(C(F)(F)F)c3)CC2)cc1`, the Potency entry was “inactive”. The same measure, in the same setting: for `CN(CCCOc1ccc(Cc2ccccc2)cc1)CCC(=O)O` the value was “inactive”; for `CC(C)(C)NS(=O)(=O)c1cncc(-c2cc(F)c3nc(N)nn3c2)c1`, “inactive”; for `CCOC(=O)N1CCC(CN(Cc2ccc(Cl)cc2)Cc2ccc([N+](=O)[O-])s2)C1` (stereo not drawn), “inactive”. Same read-out and setting: as for `COC(=O)[C@H](CC1C=NC=N1)NCC12CC3CC(CC(C3)C1)C2` (stereo partly drawn), the entry is “inactive”. Still for that read-out and setting: as for `C[C@@H]([C@@H](O)c1ccc(O)cc1)N1CCC(O)(c2ccccc2)CC1`, the entry is “inactive”; as for `COc1ccc(NC(=O)c2ccc(-c3ccc(C(N)=O)cc3C)cc2)cc1N1CCN(C)CC1`, “inactive”; as for `COC(=O)C(CC1CCCC1)c1ccc(S(C)(=O)=O)cc1` (stereo not drawn), “inactive”. As for `N[C@@H](CCNCc1ccc(Cl)cc1)C(=O)N1CCCCC1`, the Potency result is “inactive”. Same read-out and setting: as for `N#Cc1cccc(-c2nc(-c3cccnc3)no2)c1`, the entry is “inactive”; as for `FC(F)OC(Cl)C(F)(F)F` (stereo not drawn), “inactive”. The same measure, in the same setting: for `c1ccc(-c2csc(N3CCOCC3)n2)cc1` the value was “inactive”; for `CCCCS(=O)(=O)NC(Cc1ccc(OCCCCC2CCNCC2)cc1)C(=O)O` (stereo not drawn), “inactive”.

On to `O=C(Nc1cccnn1)N1CCN(c2nccc(-c3ccc(F)c(F)c3)n2)CC1`, for which the Potency result is “inactive”. As to `CN1C(=O)OC(C)(C)C1=O`, the Potency result is “inactive”. Same read-out and setting: as for `CN(C)CCOC(c1ccc(Cl)cc1)c1ccccn1` (stereo not drawn), the entry is “inactive”; as for `Nc1nc(N)c(N=O)c(OCC2CCCCC2)n1`, “inactive”.

On to `COc1cc(NC(=O)c2ccccn2)ccc1Cl`, for which the Potency result was “inactive”. Still for that read-out and setting: as for `N#Cc1cc(CN2CCC(Nc3ncnc4sc(Cl)cc34)CC2)ccc1F`, the entry is “inactive”; as for `CC(C)[C@@H]1C(=O)N(S(C)(=O)=O)[C@@H]2CCN(C(=O)/C=C/CN3CCCCC3)[C@H]21`, “inactive”; as for `O=C(O)C[C@@H](NC(=O)c1cc(-c2ccc(-c3ccncc3)cc2)cs1)c1ccccc1`, “inactive”. The same measure, in the same setting: as for `CC1(C)CC(NC(=O)C(=O)Nc2ccc(Cl)cc2)CC(C)(C)N1`, the entry is “inactive”; as for `Cc1nc(NC(=O)N2CCCC2C(N)=O)sc1-c1csc(C(C)(C)C)n1` (stereo not drawn), “inactive”. Same read-out and setting: as for `OC1CCC(Nc2ncc3nc(Nc4c(F)cc(F)cc4F)n([C@H]4CCOC4)c3n2)CC1` (stereo partly drawn), the entry is “inactive”; as for `Cc1nnc(-c2ccc(-c3ccc(C(=O)Nc4ccc(O)c(N5CCN(C)CC5)c4)cc3)c(C)c2)o1`, “inactive”.

In the case of `CCOc1ccc(CNC(=O)Cn2c(=O)c3cccn3c3ccc(F)cc32)cc1`, the Potency was 0.425 µM (active).

As for `CC(=O)NC[C@H]1CN(c2ccc(N3CCSCC3)c(F)c2)C(=O)O1`, the Potency entry is “inactive”. On the same count and under the same terms, for `CCN(CC)CCCC(C)Nc1ccnc2cc(Cl)ccc12` (stereo not drawn) the value was “inactive”; for `CC1(C)CCC(C)(C)c2cc(C#Cc3ccc(C(=O)O)cc3)ccc21`, “inactive”; for `Nc1nc(-n2cc(C(=O)O)c(=O)c3cc(F)c(N4CC(O)C4)c(Cl)c32)c(F)cc1F`, “inactive”. Still for that read-out and setting: for `N#Cc1ccc2[nH]c(O)c(-c3ccc(CN4CCOCC4)cn3)c2c1` the value was “inactive”. Turning to `COc1cccc(OC)c1-c1nc(C(=O)N[C@@H](CC(C)C)C(=O)O)cn1-c1ccnc2cc(Cl)ccc12`, the Potency entry was “inactive”. On to `O=C(Nc1ccc(Br)cc1)c1cc(Br)c(Br)s1`, for which the Potency entry is “inactive”.

System in a further assay: not listed separately
The assay is described as follows: Viability qHTS for spleen associated tyrosine kinase inhibitor (SYKi) naive MV4-11 cells (AID 1963823). The note with it: MV4-11 AML viability, CellTiter-Glo luminescence, 72 h; series mostly up to 45 µM. The procedure, abridged:
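Seeding of 500 SYKi-naive MV4-11 cells per well onto pre-dispensed compounds preceded a 72 hr incubation at 37 C. Luminescent CellTiter-Glo signal, read after 10 min at room temperature, reflected viable cells.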
(In general: In qHTS, concentration-response curves come from the screen itself.)
Turning to `C[C@@H]1C[C@H](C)CN(CCC(=O)Nc2ccc(Br)cc2)C1`, the Potency result is “inactive”. The same measure, in the same setting: for `CCC(C)C(N)C(=O)NCCN1CCOCC1` (stereo not drawn) the value was “inactive”; for `O=C(Nc1ccc(N2CCC(C(=O)N3CCOCC3)CC2)cc1)c1cnc(Oc2ccccc2)nc1`, “inactive”. As for `CN1CCC(Nc2nc(Nc3ccc(Oc4ccccc4)cc3)c3c(=O)[nH]cc(Br)c3n2)CC1`, the Potency result was “inactive”. Same read-out and setting: for `O=C(O)Cc1ccc2oc(-c3ccc(NC(=O)/C=C/c4ccc(Br)cc4)c(F)c3)nc2c1` the value was “inactive”.

On to `COc1ccnc(CCc2nc3ncccc3[nH]2)c1`, for which the Potency result was “inactive”. The same measure, in the same setting: for `Cc1ccnn1-c1ccc(C(=O)N2CCN(S(=O)(=O)c3ccc(Cl)c(C(F)(F)F)c3)CC2)cc1` the value was “inactive”; for `CN(CCCOc1ccc(Cc2ccccc2)cc1)CCC(=O)O`, “inactive”. Still for that read-out and setting: as for `CCOC(=O)N1CCC(CN(Cc2ccc(Cl)cc2)Cc2ccc([N+](=O)[O-])s2)C1` (stereo not drawn), the figure is 10.3 µM (active). Still for that read-out and setting: as for `COC(=O)[C@H](CC1C=NC=N1)NCC12CC3CC(CC(C3)C1)C2` (stereo partly drawn), the entry is “inactive”; as for `C[C@@H]([C@@H](O)c1ccc(O)cc1)N1CCC(O)(c2ccccc2)CC1`, “inactive”. Take `COC(=O)C(CC1CCCC1)c1ccc(S(C)(=O)=O)cc1` (stereo not drawn): the Potency result was “inactive”. On the same count and under the same terms, as for `N[C@@H](CCNCc1ccc(Cl)cc1)C(=O)N1CCCCC1`, the entry is “inactive”.

For `N#Cc1cccc(-c2nc(-c3cccnc3)no2)c1`, the Potency entry is “inactive”. Still for that read-out and setting: for `c1ccc(-c2csc(N3CCOCC3)n2)cc1` the value was “inactive”; for `CCCCS(=O)(=O)NC(Cc1ccc(OCCCCC2CCNCC2)cc1)C(=O)O` (stereo not drawn), “inactive”; for `O=C(Nc1cccnn1)N1CCN(c2nccc(-c3ccc(F)c(F)c3)n2)CC1`, “inactive”. The same measure, in the same setting: as for `Nc1nc(N)c(N=O)c(OCC2CCCCC2)n1`, the figure is 6.51 µM (active) and 6.61 µM (active). Still for that read-out and setting: for `N#Cc1cc(CN2CCC(Nc3ncnc4sc(Cl)cc34)CC2)ccc1F` the value was 9.2 µM (active). For the compound `CC(C)[C@@H]1C(=O)N(S(C)(=O)=O)[C@@H]2CCN(C(=O)/C=C/CN3CCCCC3)[C@H]21`, the Potency result was “inactive”. On the same count and under the same terms, for `O=C(O)C[C@@H](NC(=O)c1cc(-c2ccc(-c3ccncc3)cc2)cs1)c1ccccc1` the value was “inactive”; for `CC1(C)CC(NC(=O)C(=O)Nc2ccc(Cl)cc2)CC(C)(C)N1`, “inactive”; for `Cc1nnc(-c2ccc(-c3ccc(C(=O)Nc4ccc(O)c(N5CCN(C)CC5)c4)cc3)c(C)c2)o1`, “inactive”.

In the case of `CCN(CC)CCCC(C)Nc1ccnc2cc(Cl)ccc12` (stereo not drawn), the viability (% of control) was 72.7% [at 9.25 µM] and the Potency was 8.2 µM (active). For `CC1(C)CCC(C)(C)c2cc(C#Cc3ccc(C(=O)O)cc3)ccc21`, the Potency entry is “inactive”. The same measure, in the same setting: as for `N#Cc1ccc2[nH]c(O)c(-c3ccc(CN4CCOCC4)cn3)c2c1`, the entry is “inactive”; as for `COc1cccc(OC)c1-c1nc(C(=O)N[C@@H](CC(C)C)C(=O)O)cn1-c1ccnc2cc(Cl)ccc12`, “inactive”.
